Most compounds without a hit are left out; they make up all but 21% or so of the library.
Pf growth 96h = Primary qHTS for delayed death inhibitors of the malarial parasite plastid, 96 hour incubation; P. falciparum luciferase reporter growth, 96 h; Potency, µM (doses to about 28.7 µM), inactives show at the top dose activity change, negative = inhibition, most hits filed as inhibitors; hit rate 6.9% among 320,000; AID 504834, 2011; also: potency is read from the fitted curve at half-maximal effect; % is scaled to controls: 0 for no effect and ±100 for the full control effect
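Two parasite generations (96 h, 37 C, 5% CO2) of compound exposure in infected erythrocytes (0.05% parasitemia, 2% hematocrit). Luciferase-reporter P. falciparum; decreased luminescence indicates inhibited growth, aimed at apicoplast-acting delayed death.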
CHX counter = Cycloheximide Counterscreen for Small Molecule Inhibitors of Shiga Toxin. cell reporter, cycloheximide protein synthesis inhibition counterscreen. max response, %. hit rate 12% among 300,000; in the data active = max response mostly above about 13%, no sharp cut-off; inactive = mostly below about 14%; also: read at 38.3 µM for the half of the compounds with a filed dose; 0% is about no effect
Shiga toxin inh = A qHTS for Small Molecule Inhibitors of Shiga Toxin; Vero cells, Shiga toxin protein synthesis inhibition reporter; inhibition, % at 38.7 µM; hit rate 9.2% among 290,000; AID 2315, 2010; in the data active = inhibition mostly above about 28%, no sharp cut-off; inactive = mostly below about 43%; also: 0% is about no effect
Pf growth 48h = Primary qHTS for delayed death inhibitors of the malarial parasite plastid, 48 hour incubation. Potency, µM (titrated, usually from 28.7 µM), for the others: at the highest dose activity change, negative = inhibition, actives largely listed as inhibitors. hit rate 5.9% among 310,000. P. falciparum luciferase growth in erythrocytes, 48 h; also: potency is read from the fitted curve at half-maximal effect; % is scaled to controls: 0 for no effect and ±100 for the full control effect
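First compound was added to culture medium, then infected red cells at 0.1% parasitemia and 2% hematocrit (final). After incubation at 37 C under 5% CO2, luciferase detection reagent was dispensed and light output recorded.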
NS1 function inh = qHTS Assay for Inhibitors of Influenza NS1 Protein Function. Potency, µM (highest dose often 46.1 µM), for inactives: at the top dose activity, positive = more growth. hit rate 0.4% among 270,000; calls by dose curve; also: potency is read from the fitted curve at half-maximal effect; actives are rising curves; nearly all actives have a fitted effect of over 50% in size
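OD600 was taken as the measure of yeast growth restored by compound in an NS1-expressing S. cerevisiae strain. Cells had been washed out of glucose medium and diluted 1:100 into galactose -URA medium, pH 6.0.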
The depositor's hits bear a star; ? = inconclusive; / = no result given; [ ] = dose if it differs, or a comment. Unless noted, calls follow the shape of the dose curve; as a rule, active = well fitted inhibition curve with a large enough effect; inconclusive = small, poorly fitted or top-dose-only effect, or another doubt; inactive = no such curve, though single readings can be large or run the other way.

SMILES	Pf growth 96h	CHX counter	Shiga toxin inh	Pf growth 48h	NS1 function inh
O=S(=O)(c1ccc(SCCO)nc1)N1CCOCC1	-37%	/	/	-4%	/
COc1ccc(CC(=O)O/N=C(\N)c2ccccn2)cc1	0%	64*	75*	131%	1%
Cc1cccc(C(CC(=O)N2CCCCC2)c2ccccc2)c1O (centres undefined)	-2%	-3	-9	5%	-13%
Cc1ccc(N2C(=O)CC(c3ccsc3)C3=C2CC(C)(C)CC3=O)cc1 (centres undefined)	?	-3	-7	?	-1%
COc1cc(C(=O)Nc2ccc3c(c2)CCN3C(C)=O)cc(OC)c1OC	4%	-2	-2	-17%[5.75 µM]	/
Cc1ccc(NC(=O)C(C)OC(=O)CCC2CCCCC2)cc1 (centres undefined)	27%	/	/	45%	/
CC(=O)Nc1cc(C(=O)N2CCC3(CC2)OCCO3)ccc1S(=O)(=O)c1ccc(C)cc1	18%	-2	-7	14%	-3%
CC(C)NC(=O)CSc1nnc2sc3ccccc3n12	-3%	27*	24	40%	5%
Cc1cc(-c2csc(N)n2)c(C)n1Cc1ccco1	?	36*	33	-3%	6%
O=C(N=C1SC2CS(=O)(=O)CC2N1Cc1ccccc1)C1CCCCC1 (centres undefined)	?	-11	-4	-6%	14%
O=P1(O)OP(=O)(O)OP(=O)(O)O1.[Al]	/	-6	-7	/	/
O=C(Nc1cccnc1Cl)c1ccc(Cl)cc1	-6%	36*	70*	56%	-4%
CCCCCCC(=O)N(O)C1CC(=O)N(c2ccc(F)cc2)C1=O (centres undefined)	9.3µM*	8	8	4.7µM*	-84%
CCOC(=O)C1=C(C)N(c2ccccc2)C(=O)C1CC(=O)O (centres undefined)	12µM*	-3	-4	-27%	-4%
CCSc1ccc(-c2ccco2)nn1	-9%	48*	85*	97%	/
CNC(=O)CSc1nc(SC)ns1	-24%	-2	-5	-11%	/
C/C(=N/NC(=O)c1ccco1)c1ccc(Br)s1	10%	26*	35*	28%	-16%
Cc1ccc(NC(=O)CCc2c(C)nn(-c3ccc(N4CCOCC4)nn3)c2C)cc1C	14%	20*	50*	-24%	-14%
COc1ccc([C@H]2CC(=O)C=C(c3ccccc3Oc3ccccc3)C2)cc1	?	/	/	10µM*	/
COc1ccc(-n2c(Cc3cccn3C)nnc2SCC(=O)N2CCC(C)CC2)cc1	0.37µM*	-4	-9	?	?
O=C(O)/C=C/C(=O)c1c(-c2ccccc2)[nH]c2ccccc12	4.1µM*	-2	-4	6.6µM*	11%
Cc1cc(Oc2ccc(=O)n(C)n2)nc(Oc2ccc(=O)n(C)n2)n1	10µM*	-4	-3	5%	-1%
CC(=O)c1ccc(NC(=O)Nc2cccc(Cl)c2)cc1	?	37*	61*	/	-112%
CN(C)c1ccc(N/C=C/C(=O)c2ccc(F)cc2)cc1	/	65*	63*	?	5%
O=S(=O)(c1ccc(Cl)c(C(F)(F)F)c1)N1CCN(CC(O)COCC2CCCO2)CC1 (centres undefined)	112%	32*	-9	-11%	-1%
SMILES	Pf growth 96h	CHX counter	Shiga toxin inh	Pf growth 48h	NS1 function inh
Cc1nn(-c2ccccc2)c(N)c1N=Nc1ccc(Cl)cc1	166%	29*	102*	169%	-9%
Cn1c(Cn2nnc(-c3ccccc3)n2)nnc1SCc1ccccc1Cl	/	3	-7	12%	-30%
Cc1oc(-c2cc3c(cc2Cl)OCO3)nc1CN1CCCC1c1ccc(F)cc1 (centres undefined)	21%	-2	18	?	-2%
Cc1[nH]ccc(=O)c1Oc1ncc(C(F)(F)F)cc1Cl	21%	-3	4	0%	/
O=C(CCCCn1c(=O)c2ccccc2n(Cc2ccc(Cl)cc2)c1=O)NCc1ccco1	25%	0	-3	12µM*	-14%
NC(=O)c1ccc(-c2ccccc2F)cc1	66%	17*	41*	40%	-4%
Cc1cc(OCc2nc(-c3cccnc3)no2)c(C)cc1Br	-33%	-3	7	23%	?
CC1CN(C(=O)Cn2c(=O)oc3ccccc32)CC(C)O1 (centres undefined)	16%	-3	-10	4%	-2%
O=c1[nH]cnc2c1nc(NCc1ccccc1)n2C1O[C@@H](CO)[C@H](O)[C@@H]1O (some centres undefined)	25%	-1	15	-9%	6%
O[C@@H](c1cc(C(F)(F)F)nc2c(Cl)cc(Cl)cc12)C1CCCCN1 (some centres undefined)	/	/	/	/	-3%
Cc1nc(N)sc1-c1csc(Nc2cccc(O)c2)n1	0%	14*	30	95%	0%
Cc1cc([N+](=O)[O-])ccc1NC(=O)c1sc2ncn(CC(=O)N3CCOCC3)c(=O)c2c1C	15µM*	-1	-3	?	0%
CCOc1ccc(Nc2nc3c(c(=O)[nH]2)CCCC3)cc1	235%	7	0	2.3µM*	-1%
CCC(=O)NCCc1nc2cc(NC(=O)c3ccccc3OC)ccc2n1C	/	43*	25	47%	0%
Cc1ccccc1NC(=O)CCCn1nc(C)c2c(C)n(-c3ccccc3)nc2c1=O	?	9	-1	-12%	7%
COc1ccccc1-n1cnc2cc(NC(=O)c3ccco3)ccc21	/	12	84	-19%	-99%
Cc1ccc(NC(=S)Nc2ccc(OC(F)F)c(Cl)c2)cc1F	?	5	33	?	/
COc1ccc(/C(C)=N\Nc2nc(-c3ccccc3)cc(=O)[nH]2)cc1	0.59µM*	8	-1	0.93µM*	3%
S=c1[nH]cnc2sc(-c3ccccc3)cc12	22%	31*	77*	28%	/
O=C(O)c1cccc(-c2ccc(/C=c3/sc4nc5ccccc5n4c3=O)o2)c1	30%	44*	70*	66%	8%
Cc1noc(C)c1-c1ccc2ncnc(NCc3ccc(Br)cc3)c2c1	/	27	28	/	/
Cc1sc(Cc2nc(O)cs2)nc1-c1ccccc1	14%	-3	-11	?	/
CC1=CC(=O)C(C(C)C)=C/C1=N/OC(=O)c1cccc([N+](=O)[O-])c1	?	9	-9	/	-69%
O=C1C=C(NCCN2CCOCC2)C(=O)c2cnccc21	1.7µM*	-12	-31	1.5µM*	-40%
Fc1ccc(-c2cc(C(F)(F)F)nc(NCc3cccs3)n2)cc1	?	-3	-7	?	0%
COc1cc(C(C)=O)ccc1OCC(=O)Nc1ccc(Cl)c(S(=O)(=O)N2CCOCC2)c1	2.1µM*	/	/	4.1µM*	/
